HEK293 tox: HEK 293 cell cytotoxicity | actives 6.6% (n = 94,000) | HEK 293 viability, ATP luminescence (CellTiter-Glo), 48-72 h | Potency, µM (titrated, usually from 115 µM), most hits filed as inhibitors; note: nearly all actives have a fitted effect of over 60% in size
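Viability of HEK 293 cells, plated at 250 cells/well, was judged by cellular ATP after compound treatment for 48 or 72 hr. Luminescence was imaged 10 min after CellTiter-Glo addition at room temperature.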
HEK293 viab: reduces viability of HEK-293 SNCA reporter cells | HEK-293-SNCA-luc viability, GF-AFC fluorescence, 24 h | Potency, µM (series often up to 57.1 µM), most hits filed as cytotoxic | actives 0.12% (n = 150,000) | AID 1671193; note: nearly all actives have a fitted effect of over 30% in size
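Cytotoxicity counterscreen: after 24 h compound treatment of genome-edited SNCA-luciferase HEK-293 cells, live-cell protease substrate GF-AFC read by fluorescence after 30 min; activity scaled between DMSO (0%) and medium-only (-100%), curves Hill-fitted.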
NPR1 antag: antagonists of human natriuretic peptide receptor Npr1; P16066; HEK293 hNpr1 GloSensor cGMP, ANP-stimulated luminescence; Potency, µM (top dose mostly 46.3 µM), actives largely listed as inhibitors; actives 1.6% (n = 76,000); AID 1347048; calls by dose curve; note: nearly all actives have a fitted effect of over 60% in size
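HEK293 cells stably expressing human Npr1 and cGMP GloSensor pGS-40F, loaded 2 h with 2% GloSensor reagent, given compound 30 min at room temperature. Luminescence read before and 20 min after 0.1 nM hNppA.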
FLuc inh: inhibitors of firefly (Photinus pyralis) luciferase; P08659; purified P. pyralis luciferase, luminescence, biochemical; AID 1347043; actives 2.5% (n = 76,000); Potency, µM (series often up to 115 µM), actives largely listed as inhibitors; note: nearly all actives have a fitted effect of over 65% in size
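FLuc 10nM, D-luciferin 10uM, ATP 10uM, Mg acetate 10mM, Tris acetate pH 7.5, Tween/BSA; cpd qHTS; enzyme added last; CCD luminescence.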
3T3 cytotox: cytotoxic compounds in NIH 3T3 cells | NIH 3T3 viability, CellTiter-Glo ATP luminescence, 48-72 h | Potency, µM (series often up to 96.7 µM), usual class: inhibitors | actives 4.3% (n = 94,000) | AID 1345082; note: nearly all actives have a fitted effect of over 55% in size
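Cells were seeded at 400 per well, treated with pin-transferred compound, and kept 48 or 72 hr at 37 °C before CellTiter-Glo addition and luminescence imaging of cellular ATP.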
SNCA expr inhib: reduces expression of the alpha-synuclein gene | HEK-293 SNCA-luciferase knock-in, luminescence, 24 h | Potency, µM (top dose mostly 57.2 µM), usual class: inhibitors | actives 0.17% (n = 140,000); note: nearly all actives have a fitted effect of over 45% in size
NPR1 antag cnf: hNpr1 antagonism, confirmation assay; shares compounds with NPR1 antag; HEK293 hNpr1 cGMP GloSensor luminescence, ANP-stimulated; Potency, µM (series often up to 57.6 µM), hits mostly inhibitors; actives 76% (n = 1,400); calls by dose curve; note: nearly all actives have a fitted effect of over 70% in size
Npr2 selectivity: antagonizes human Npr2, subtype selectivity check | Potency, µM (top dose mostly 57.6 µM), hits mostly inhibitors | shares compounds with NPR1 antag | actives 67% (n = 1,400) | HEK293 hNpr2 GloSensor cGMP luminescence, CNP-stimulated; calls by dose curve; note: nearly all actives have a fitted effect of over 70% in size
FLuc inh counter: FLuc enzyme inhibition, Npr1 counter-screen. shares compounds with NPR1 antag. purified FLuc enzyme, luminescence, Km substrate. Potency, µM (top dose mostly 57.6 µM), actives largely listed as inhibitors. actives 0.7% (n = 1,400). AID 1347047
GloSensor cGMP: counter-screen for Npr1 antagonists: GloSensor control cell line | shares compounds with NPR1 antag | HEK293 GloSensor cGMP, SNP-stimulated, luminescence | Potency, µM (doses to about 57.6 µM), most hits filed as inhibitors | actives 69% (n = 1,400) | AID 1347051; calls by dose curve; note: nearly all actives have a fitted effect of over 70% in size
Numbers stand for hits; n = inactive; u = inconclusive; x = no result given; [ ] = another dose, or the depositor's remark. In the library only some 7.4% were active in any assay of this set; here they are far more common. Unless noted, calls come from the whole dose curve; as a rule, active = well fitted curve in the direction sought with a large enough effect; inconclusive = small, poorly fitted or top-dose-only effect, or another doubt; inactive = no such curve, though single readings can be large; an effect the other way counts as inactive or inconclusive.

SMILES	HEK293 tox	HEK293 viab	NPR1 antag	FLuc inh	3T3 cytotox	SNCA expr inhib	NPR1 antag cnf	Npr2 selectivity	FLuc inh counter	GloSensor cGMP
Cn1cc(-c2ccc(O)c(F)c2)c2nc(COc3ccc(Cl)cc3)cn2c1=O	32µM	n	14µM	n	32µM	n	31µM	31µM	u	28µM
CC1(C)[C@H](Cc2cc(COc3ccccc3)on2)C[C@@H]1NC(=O)c1cccs1	u	u	40µM	n	40µM	n	35µM	40µM	n	31µM
O=C(CCC1CCN(C(=O)c2ccoc2)CC1)N1CCC(Cc2ccccc2)CC1	u	n	n	n	u	n	u	n	n	u
COc1ccc(CC(=O)NC2CCN(c3cc(-c4ccc(F)cc4)[nH]n3)CC2)cc1OC	u	n	11.2µM	n	u	n	21.7µM	19.3µM	n	21.7µM
O=C(NC1CCCCCC1)c1nc2sccn2c1-c1ccccc1	u	n	x	x	u	n	x	x	x	x
Clc1cc(NCCOc2ccccc2)n2nccc2n1	u	n	n	u	u	n	x	x	x	x
CC1(C)Oc2ncnc(N)c2N=C1c1ccc(C2CCC(CC(=O)O)CC2)cc1 (stereo not given)	x	n	x	x	x	x	x	x	x	x
COc1ccccc1CN1CCc2nc(C(=O)Nc3cccc(C(F)(F)F)c3)oc2CC1	32µM	n	u	n	28µM	n	22µM	24µM	n	24µM
COc1ccc(-c2cc(N3CCC(NC(=O)c4cccc(Br)c4)C3)n[nH]2)cc1 (stereo not given)	u	u	n	n	u	n	x	x	x	x
COc1ccc(NC(=O)N2CCCC(CN3CCOCC3)CC2)cc1 (stereo not given)	n	n	x	x	n	n	x	x	x	x
O=C(c1ccc(F)cc1F)N1CCC2(CC1)N=C(c1ccc(Br)cc1)NO2	u	n	11.2µM	n	u	n	17.2µM	15.3µM	n	12.2µM
Cc1c(C(=O)Nc2ccc(N3CC(C)OC(C)C3)nc2)cccc1-c1ccc(OC(F)(F)F)cc1 (stereo not given)	x	n	x	x	x	x	x	x	x	x
O=C(COc1ccccc1Cl)Nc1nc(-c2ccc(F)cc2)ns1	x	n	x	x	x	n	x	x	x	x
COc1cccc(-c2cccc(C(=O)N3CCN(C(=O)c4cccc(Cl)c4)CC3)c2)c1	u	n[12.5 µM]	x	x	u	n	x	x	x	x
CCc1nc(-c2ccc(OC3CCN(C(=O)COc4ccc(F)cc4)C3)cc2)no1 (stereo not given)	u	n	u	n	u	n	x	x	x	x
COC(=O)CNC(=O)c1cn2cc(-c3ccc(C)cc3)sc2n1	u	n	x	x	n	n	x	x	x	x
Cn1ncc2c(C(=O)NCc3ccccc3F)cc(-c3cccc(C(F)(F)F)c3)nc21	n	x	x	x	n	x	x	x	x	x
O=[S+]([O-])(c1ccc(C(F)(F)F)cc1)N1CCC2(CC1)CC(c1cccc(C(F)(F)F)c1)=NO2	u	x	x	x	n	x	x	x	x	x
O=C(Nc1ccc(Cl)cc1)N1CCC(c2nn(-c3ccc(Cl)cc3)c(=O)[nH]2)CC1	u	n	n	n	u	n	x	x	x	x
Cc1cccc(C(=O)N2CC(CNC(=O)N3CCCC3)C3(CCOCC3)C2)c1 (stereo not given)	n	n	x	x	n	n	x	x	x	x
O=C(Nc1ccc2c(c1)OCCO2)N1CCC2(CC1)CC(Cc1ccccc1)CCO2 (stereo not given)	u	n	x	x	u	n	x	x	x	x
CC1(COc2cccnc2)COc2ccc(C(=O)NCc3ccc4c(c3)OCO4)cc2N1 (stereo not given)	u	n	25µM	n	u	n	31µM	31µM	n	22µM
CCOc1ccc(C(=O)N2CCC3(CC2)N=C(c2ccc(Cl)cc2)NO3)cc1	u	n	8.9µM	n	n	n	19µM	17µM	n	15µM
Cc1nn(-c2ccccc2)c2c1C(C)N(C1CN(C(=O)NC(C)C)C1)C2=O (stereo not given)	n	x	x	x	u	x	x	x	x	x
c1ccc2ncc(CNC[C@H]3COCc4nc5ccccc5n43)cc2c1	u	n	20µM	n	u	n	31µM	31µM	n	28µM
SMILES	HEK293 tox	HEK293 viab	NPR1 antag	FLuc inh	3T3 cytotox	SNCA expr inhib	NPR1 antag cnf	Npr2 selectivity	FLuc inh counter	GloSensor cGMP
COc1ccc(CNC(=O)c2cccc3c2CCN3C(=O)c2ccc(F)cc2)cc1	n	n	n	n	n	n	x	x	x	x
CC(C)Oc1ccc(CN2C[C@@H](CO)[C@H](c3ccncc3)C2)cc1	40µM	n	11µM	n	n	n	u	u	n	27µM
OC1CC(c2cc(NCCCn3ccc4ccccc43)ncn2)C1 (stereo not given)	u	n	11µM	n	u	n	19µM	19µM	n	12µM
Cn1cc(CN2Cc3ccc(C(=O)Nc4ccc(F)cc4)cc3OCC2=O)cn1	u	n	n	n	n	n	x	x	x	x
COCC(=O)NC1CCN(C(=O)c2ccc(-c3ccc(OC)nn3)cc2)C1 (stereo not given)	n	x	x	x	n	x	x	x	x	x
O=C(c1cc(Cl)ccc1F)N1CCC(Cc2nc(-c3ccc(F)cc3)no2)CC1	u	n	3.2µM	n	u	n	4.3µM	5.4µM	n	4.3µM
CN(C)c1cccc(C(=O)N2CCC(OCCOc3ccc(F)cc3)CC2)c1	u	n	13µM	n	u	n	24µM	24µM	n	22µM
O=C(c1ccc(F)cc1)N1CCC(C(=O)N2CCC(N3CCCC3=O)CC2)CC1	n	n	x	x	n	n	x	x	x	x
COc1ccc(C(=O)N2CCC3(CC2)N=C(c2ccc(Cl)cc2)NO3)cc1OC	u	n	11µM	n	n	u	11µM	12µM	n	9.7µM

Source: PubChem (National Center for Advancing Translational Sciences (NCATS))
